Values joined by “and” are separate entries in the source; they are usually repeats but may differ in a detail not shown here. Equal values may be shown once. The whole screen tested about 5,500 compounds, of which about 2,000 (36%) were called active. Inconclusive results (about 18%) are left out. Rule as the data show it: active = normalized growth mostly below about 0.91 (no sharp cut-off); inconclusive = no clear call, values can overlap the other calls; inactive = mostly above about 0.92. This is one part of the list.
Assay: chemical genetic growth profiling, strain panel (AID 1159580);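 also: tested at 20 µM; growth read once vehicle control cultures reached saturation at 30 °C; 1 = growth at the plate median or of vehicle wells; lower values mean less growth of the strain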
Conditions: S. cerevisiae deletion strains, growth OD

Measured: normalized growth

CN(C)CCCN1c2ccccc2CCc2ccccc21
inactive: locus YAL013W, strain DEP1, stronger effect = lower value 1.01 and 0.974 | locus YAL021C, strain ccr4, stronger effect = lower value 0.965 | locus YAL026C, strain drs2, stronger effect = lower value 1 | locus YAL030W, strain snc1, stronger effect = lower value 1 | locus YAL040C, strain CLN3, stronger effect = lower value 1.05 | locus YBL061C, strain skt5, stronger effect = lower value 1 | locus YBR009C, strain hhf1, stronger effect = lower value 0.995 | locus YBR021W, strain FUR4, stronger effect = lower value 0.997 | locus YBR023C, strain chs3, stronger effect = lower value 1 | locus YBR171W, strain sec66, stronger effect = lower value 1.01 | locus YBR229C, strain ROT2, stronger effect = lower value 1 | locus YBR231C, strain swc5, stronger effect = lower value 1 | locus YBR279W, strain paf1, stronger effect = lower value 1 | locus YCL011C, strain gbp2, stronger effect = lower value 1.01 | locus YCL016C, strain dcc1, stronger effect = lower value 0.994 | locus YCL029C, strain bik1, stronger effect = lower value 1 | locus YCL061C, strain MRC1 (second series), stronger effect = lower value 1 | locus YCL061C, strain MRC1, stronger effect = lower value 0.997 | locus YCL069W, strain vba3, stronger effect = lower value 1 | locus YCR088W, strain abp1, stronger effect = lower value 1.01 | locus YDL005C, strain med2, stronger effect = lower value 1.01 | locus YDL035C, strain GPR1, stronger effect = lower value 1.03 | locus YDL040C, strain nat1, stronger effect = lower value 1 | locus YDL074C, strain BRE1, stronger effect = lower value 1.02 | locus YDL101C, strain DUN1, stronger effect = lower value 1.03 | locus YDL134C, strain PPH21, stronger effect = lower value 1.03 | locus YDL185W, strain tfp1, stronger effect = lower value 0.993 | locus YDL192W, strain arf1, stronger effect = lower value 0.992 | locus YDR001C, strain nth1, stronger effect = lower value 1.01 | locus YDR069C, strain doa4, stronger effect = lower value 0.994 | locus YDR101C, strain arx1, stronger effect = lower value 0.998 | locus YDR137W, strain rgp1, stronger effect = lower value 1.1 | locus YDR150W, strain NUM1, stronger effect = lower value 1.01 | locus YDR159W, strain sac3, stronger effect = lower value 1 | locus YDR162C, strain NBP2, stronger effect = lower value 1.01 | locus YDR195W, strain ref2 1.02 | locus YDR297W, strain sur2, stronger effect = lower value 0.996 | locus YDR318W, strain mcm21, stronger effect = lower value 0.994 | locus YDR334W, strain swr1, stronger effect = lower value 1.01 | locus YDR335W, strain msn5, stronger effect = lower value 1.01 | locus YDR363W, strain ESC2, stronger effect = lower value 0.964 | locus YDR388W, stronger effect = lower value 0.995 | locus YDR392W, strain spt3, stronger effect = lower value 1.01 | locus YDR502C, strain sam2, stronger effect = lower value 0.993 | locus YEL003W, strain gim4, stronger effect = lower value 1 | locus YEL037C, strain rad23, stronger effect = lower value 1 | locus YEL061C, strain CIN8 (second series), stronger effect = lower value 1.03 | locus YEL061C, strain CIN8, stronger effect = lower value 1.01 | locus YER002W, strain NOP16, stronger effect = lower value 1.01 | locus YER015W, strain faa2, stronger effect = lower value 0.993 | locus YER016W, strain bim1, stronger effect = lower value 1.01 | locus YER110C, stronger effect = lower value 0.988 | locus YER111C, strain swi4, stronger effect = lower value 0.99 | locus YER155C, strain BEM2 (second series), stronger effect = lower value 0.975 | locus YER155C, strain BEM2, stronger effect = lower value 1 | locus YER167W, strain BCK2, stronger effect = lower value 1.01 | locus YFR010W, strain ubp6, stronger effect = lower value 1.01 | locus YGL078C, strain dbp3, stronger effect = lower value 0.972 | locus YGL086W, strain mad1, stronger effect = lower value 1.01 | locus YGL167C, strain pmr1, stronger effect = lower value 1.01 | locus YGL173C, strain kem1, stronger effect = lower value 0.991 | locus YGL227W, strain vid30, stronger effect = lower value 1 | locus YGL240W, strain doc1, stronger effect = lower value 1 | locus YGL248W, strain PDE1, stronger effect = lower value 1.01 | locus YGL253W, strain hxk2, stronger effect = lower value 1.02 | locus YGR078C, strain PAC10, stronger effect = lower value 1 and 0.981 | locus YGR135W, strain pre9, stronger effect = lower value 0.958 | locus YGR229C, strain SMI1, stronger effect = lower value 1 and 0.978 | locus YGR252W, strain gcn5, stronger effect = lower value 0.942 | locus YHR013C, strain ard1, stronger effect = lower value 0.947 | locus YHR027C, strain rpn1, stronger effect = lower value 1.01 | locus YHR030C, strain SLT2, stronger effect = lower value 1 and 0.993 | locus YHR079C, strain IRE1 (second series), stronger effect = lower value 0.989 | locus YHR079C, strain IRE1, stronger effect = lower value 1.01 | locus YHR094C, strain hxt1, stronger effect = lower value 0.978 | locus YHR129C, strain ARP1, stronger effect = lower value 1.01 | locus YHR142W, strain chs7, stronger effect = lower value 1.02 | locus YHR200W, strain rpn10, stronger effect = lower value 1 | locus YIL066C, strain RNR3, stronger effect = lower value 1.01 | locus YIL073C, strain SPO22, stronger effect = lower value 1 | locus YIL125W, strain kgd1, stronger effect = lower value 0.995 | locus YIR030C, strain dcg1, stronger effect = lower value 0.984 | locus YJL092W, strain hpr5, stronger effect = lower value 1.01 | locus YJL095W, strain BCK1 (second series), stronger effect = lower value 0.996 | locus YJL095W, strain BCK1, stronger effect = lower value 0.997 and 0.998 | locus YJL115W, strain asf1, stronger effect = lower value 1.01 | locus YJL129C, strain trk1, stronger effect = lower value 0.995 | locus YJL134W, strain LCB3, stronger effect = lower value 1.01 | locus YJL154C, strain vps35, stronger effect = lower value 1.02 | locus YJL164C, strain tpk1, stronger effect = lower value 1 | locus YJL166W, strain qcr8, stronger effect = lower value 1.02 | locus YJL168C, strain set2, stronger effect = lower value 0.984 | locus YJL187C, strain SWE1 (second series), stronger effect = lower value 1.01 | locus YJR043C, strain POL32, stronger effect = lower value 1.03 | locus YJR066W, strain TOR1, stronger effect = lower value 0.923
